Experimental data as given in PubChem BioAssay (Tox21).
“And” between values parts separate entries of the source, which are not always exact repeats. Equal entries are not always repeated. Results filed as inconclusive are left out. Where a call stands in place of a potency, no number is given. The source holds several records for some structures; these can differ, active in one and inactive in another. The source made the active and inactive calls. Calls come from the whole dose curve; as a rule, active = well fitted curve in the direction sought with a large enough effect in the repeat runs; inconclusive = weak or mixed curves; inactive = no such curve, though single readings can be large; an effect the other way counts as inactive or inconclusive.

Test system: not listed separately
Experiment: qHTS assay to identify small molecule antagonists of the estrogen related receptor (ERR) signaling pathway from Tox21 library - cell viability counter screen (AID 1224834); note: nearly all actives have a fitted effect of over 30% in size
Details: ERR reporter cells viability, CellTiter-Fluor, 17.5 h; series mostly up to 92.4 µM; viability change, negative = cytotoxic: at the top concentration
Procedure, shortened: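 Fluorescence from CellTiter-Fluor gives the viability read-out, taken 30 min after reagent addition. Before that, ERR cells seeded 6 h earlier were incubated with compounds for 17.5 h at 37 C.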

Compound | Potency
Clc1ccccc1Cl | inactive
CCc1cccc(C)c1N(C(=O)CCl)C(C)COC (stereo not drawn) | inactive
CCCCOC(=O)c1ccccc1C(=O)OCCCC | inactive

Target: Luciferin 4-monooxygenase (Photinus pyralis) (UniProt P08659)
Experiment: qHTS assay to identify small molecule inhibitors of firefly luciferase (AID 1224835); note: nearly all actives have a fitted effect of over 25% in size; note: potency is the fitted concentration of half-maximal effect
Details: purified P. pyralis luciferase, luminescence inhibition; series mostly up to 115 µM; activity change, negative = inhibition: at the top concentration
Procedure, shortened: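 Quantitative HTS format; KM concentrations of both substrates. Purified P. pyralis FLuc activity quantified from luminescence images.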

Luciferin 4-monooxygenase (Photinus pyralis), sequence (P08659 whole entry, looked up): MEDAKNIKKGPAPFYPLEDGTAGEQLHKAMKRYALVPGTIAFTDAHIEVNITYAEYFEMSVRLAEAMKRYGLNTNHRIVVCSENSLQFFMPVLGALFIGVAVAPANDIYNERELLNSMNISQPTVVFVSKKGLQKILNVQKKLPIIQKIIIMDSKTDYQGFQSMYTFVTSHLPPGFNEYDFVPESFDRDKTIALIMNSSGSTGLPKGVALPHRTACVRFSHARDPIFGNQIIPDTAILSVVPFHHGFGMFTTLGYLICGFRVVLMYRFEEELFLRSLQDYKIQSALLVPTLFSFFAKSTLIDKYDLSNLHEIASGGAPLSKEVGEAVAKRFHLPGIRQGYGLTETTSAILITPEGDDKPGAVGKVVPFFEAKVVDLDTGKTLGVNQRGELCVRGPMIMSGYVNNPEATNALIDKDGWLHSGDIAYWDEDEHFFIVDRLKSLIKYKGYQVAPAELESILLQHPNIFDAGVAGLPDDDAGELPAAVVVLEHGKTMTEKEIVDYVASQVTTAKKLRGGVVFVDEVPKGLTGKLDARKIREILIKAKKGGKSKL

Compound | Potency | activity change, negative = inhibition
OCCN(CCO)CCO | inactive | 
CC(C)C1(C)N=C(c2nc3ccccc3cc2C(=O)O)NC1=O (stereo not drawn) | inactive | 
Clc1cccc(Cl)c1Cl | inactive | 
O=[N+]([O-])c1ccccc1 | inactive | 
Cc1ccc(N)cc1Cl | inactive and 56.4 µM (active) | 
O=c1[nH]c(=O)[nH]c(=O)[nH]1 | inactive | 
O=C(NC(=O)c1c(F)cccc1F)Nc1cc(Cl)c(OC(F)(F)C(F)C(F)(F)F)cc1Cl (stereo not drawn) | inactive | 
Cc1cc(Cl)ccc1O | inactive | 
CN=C=S | inactive | 
CC(C)(C)OOC(=O)c1ccccc1 |  | -4.11% (inactive)
O=NN1CCCC1 | 83.4 µM (active) and inactive | 
CC(C)C#N | inactive | 
C#CCN(C)[C@H](C)Cc1ccccc1 | inactive | 
c1ccc(-c2ccccc2)cc1 | inactive | 
c1cc2c3c(cccc3c1)CC2 | inactive | 
CNC(=O)Oc1ccccc1OC(C)C | inactive | 
O=Cc1cccc(Oc2ccccc2)c1 | inactive | 
CC(C)(Cl)Cl | inactive | 

Compound | Potency | activity change, negative = inhibition
NCC(O)c1ccc(O)cc1 (stereo not drawn) | inactive | 
C=CC(N)=O | inactive | 
BrCCBr | inactive | 
Nc1ccccc1C(=O)O | inactive | 
CN(C)CCO | inactive | 
CC1C=[C-]C=C1.[C-]#[O+].[C-]#[O+].[C-]#[O+].[Mn] | inactive | 
O=[N+]([O-])c1ccc([As](=O)(O)O)cc1 | inactive | 
Clc1ccc(Cl)cc1 | inactive | 
CC(C)(C)C(O)(CCc1ccc(Cl)cc1)Cn1cncn1 (stereo not drawn) | inactive | 
C1CC2OC2CC1C1CO1 (stereo not drawn) | inactive | 
Nc1ccc(Oc2ccc(N)cc2)cc1 | inactive and 63.3 µM (active) | 
COCCl | inactive | 
CC(C)OC(=O)Nc1ccccc1 | 40 µM (active) and 35.6 µM (active) | 
CN(C)N=O | inactive | 
Clc1ccccc1Cl | inactive | 
CCc1cccc(C)c1N(C(=O)CCl)C(C)COC (stereo not drawn) | inactive | 
CCCCOC(=O)c1ccccc1C(=O)OCCCC | inactive | 

Test system: not listed separately
Experiment: qHTS assay to identify small molecule agonists of the constitutive androstane receptor (CAR) signaling pathway - cell viability counter screen (AID 1224836); note: nearly all actives have a fitted effect of over 45% in size
Details: HepG2-CYP2B6-hCAR viability, CellTiter-Fluor, 23 h, PK11195 added to every well; series mostly up to 92.4 µM; viability change, negative = cytotoxic: at the top concentration
Procedure, shortened: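 23 h treatment, 37 C, 5% CO2. Cell line: HepG2 stably expressing hCAR with a CYP2B6-2.2kb construct. Co-treatment: PK11195, 0.75 uM final. Read-out: CellTiter-Fluor fluorescence intensity.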

Compound | Potency
CON(C)C(=O)Nc1ccc(Cl)c(Cl)c1 | inactive
OCCN(CCO)CCO | inactive
CC(C)C1(C)N=C(c2nc3ccccc3cc2C(=O)O)NC1=O (stereo not drawn) | inactive
Clc1cccc(Cl)c1Cl | inactive
O=[N+]([O-])c1ccccc1 | inactive
Cc1ccc(N)cc1Cl | inactive
O=c1[nH]c(=O)[nH]c(=O)[nH]1 | inactive
O=C(NC(=O)c1c(F)cccc1F)Nc1cc(Cl)c(OC(F)(F)C(F)C(F)(F)F)cc1Cl (stereo not drawn) | inactive
Cc1cc(Cl)ccc1O | inactive
CN=C=S | inactive
CC(C)(C)OOC(=O)c1ccccc1 | inactive
CC(C)C#N | inactive
C#CCN(C)[C@H](C)Cc1ccccc1 | inactive
c1ccc(-c2ccccc2)cc1 | inactive
c1cc2c3c(cccc3c1)CC2 | inactive
CNC(=O)Oc1ccccc1OC(C)C | inactive
O=Cc1cccc(Oc2ccccc2)c1 | inactive
CC(C)(Cl)Cl | inactive

Compound | Potency
NCC(O)c1ccc(O)cc1 (stereo not drawn) | inactive
C=CC(N)=O | inactive
BrCCBr | inactive
Nc1ccccc1C(=O)O | inactive
CN(C)CCO | inactive
CC1C=[C-]C=C1.[C-]#[O+].[C-]#[O+].[C-]#[O+].[Mn] | inactive
O=[N+]([O-])c1ccc([As](=O)(O)O)cc1 | inactive
Clc1ccc(Cl)cc1 | inactive
CC(C)(C)C(O)(CCc1ccc(Cl)cc1)Cn1cncn1 (stereo not drawn) | inactive
C1CC2OC2CC1C1CO1 (stereo not drawn) | inactive
Nc1ccc(Oc2ccc(N)cc2)cc1 | inactive
COCCl | inactive
CC(C)OC(=O)Nc1ccccc1 | inactive
CN(C)N=O | inactive
Clc1ccccc1Cl | inactive
CCc1cccc(C)c1N(C(=O)CCl)C(C)COC (stereo not drawn) | inactive
CCCCOC(=O)c1ccccc1C(=O)OCCCC | inactive

Test system: not listed separately
Experiment: qHTS assay to identify small molecule antagonists of the constitutive androstane receptor (CAR) signaling pathway - cell viability counter screen (AID 1224837); note: nearly all actives have a fitted effect of over 45% in size
Details: HepG2-CYP2B6-hCAR viability, CellTiter-Fluor, 23 h, co-treated with 50 nM CITCO; series mostly up to 92.4 µM; activity change, negative = cytotoxicity: at the top concentration
Procedure, shortened: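 HepG2-CYP2B6-hCAR cells, 2500/well, 4 hr pre-incubation; compound titration, 15 conc.; CITCO 50 nM final; 23 hr, 37 C/5% CO2; CellTiter-Fluor, fluorescence intensity.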

Compound | Potency
CON(C)C(=O)Nc1ccc(Cl)c(Cl)c1 | inactive
OCCN(CCO)CCO | inactive
CC(C)C1(C)N=C(c2nc3ccccc3cc2C(=O)O)NC1=O (stereo not drawn) | inactive
Clc1cccc(Cl)c1Cl | inactive
O=[N+]([O-])c1ccccc1 | inactive
Cc1ccc(N)cc1Cl | inactive
O=c1[nH]c(=O)[nH]c(=O)[nH]1 | inactive
O=C(NC(=O)c1c(F)cccc1F)Nc1cc(Cl)c(OC(F)(F)C(F)C(F)(F)F)cc1Cl (stereo not drawn) | inactive
Cc1cc(Cl)ccc1O | inactive
CN=C=S | inactive
CC(C)(C)OOC(=O)c1ccccc1 | inactive
CC(C)C#N | inactive
C#CCN(C)[C@H](C)Cc1ccccc1 | inactive
c1ccc(-c2ccccc2)cc1 | inactive
c1cc2c3c(cccc3c1)CC2 | inactive
CNC(=O)Oc1ccccc1OC(C)C | inactive
O=Cc1cccc(Oc2ccccc2)c1 | inactive
CC(C)(Cl)Cl | inactive

Compound | Potency
NCC(O)c1ccc(O)cc1 (stereo not drawn) | inactive
C=CC(N)=O | inactive
BrCCBr | inactive
Nc1ccccc1C(=O)O | inactive
CN(C)CCO | inactive
CC1C=[C-]C=C1.[C-]#[O+].[C-]#[O+].[C-]#[O+].[Mn] | inactive
O=[N+]([O-])c1ccc([As](=O)(O)O)cc1 | inactive
Clc1ccc(Cl)cc1 | inactive
CC(C)(C)C(O)(CCc1ccc(Cl)cc1)Cn1cncn1 (stereo not drawn) | inactive
C1CC2OC2CC1C1CO1 (stereo not drawn) | inactive
Nc1ccc(Oc2ccc(N)cc2)cc1 | inactive
COCCl | inactive
CC(C)OC(=O)Nc1ccccc1 | inactive
CN(C)N=O | inactive
Clc1ccccc1Cl | inactive
CCc1cccc(C)c1N(C(=O)CCl)C(C)COC (stereo not drawn) | inactive
CCCCOC(=O)c1ccccc1C(=O)OCCCC | inactive
